Assay results as given in PubChem BioAssay (NCATS).
Results filed as inconclusive are left out. Calls of active or inactive are those of the source. Unless noted, calls follow the shape of the dose curve; as a rule, active = well fitted curve in the direction sought with a large enough effect; inconclusive = small, poorly fitted or top-dose-only effect, or another doubt; inactive = no such curve, though single readings can be large; an effect the other way counts as inactive or inconclusive.

Key:
[1] = NCATS anti-infectives library activity on the primary C. elegans qHTS viability assay (AID 1745855; calls by dose curve; also: potency is read from the fitted curve at half-maximal effect); settings: C. elegans worm area imaging, day 7
Procedure, shortened: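 GFP read-out by 488 nm laser cytometry at day 0, 3 and 7, gated on object perimeter, area and peak intensity, scored viability of PE254-GFP-FLuc worms exposed to compound in S medium with bacterial capsules at 21 °C.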

7G8 = experiment: qHTS profiling for inhibitors of Plasmodium falciparum proliferation (AID 504749); also: nearly all actives have a fitted effect of over 60% in size; also: potency is read from the fitted curve at half-maximal effect; settings: P. falciparum in erythrocytes, SYBR Green DNA, 72 h; series mostly up to 12.8 µM
Procedure, shortened: (§1)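 SYBR Green fluorescence of parasite DNA, read after lysis and overnight dark incubation, measured growth over 72 h in erythrocyte culture at 0.3% parasitemia and 2.5% hematocrit. Data normalised to DMSO and 0.29 uM artemisinin, with plate-drift correction.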

CP215 = experiment: as above; settings: P. falciparum in erythrocytes, SYBR Green DNA, 72 h; series mostly up to 28.7 µM
Procedure, shortened: as §1

DIV14 = experiment: as above; settings: P. falciparum in erythrocytes, SYBR Green DNA, 72 h; series mostly up to 12.8 µM
Procedure, shortened: as §1

GB4 = experiment: as above; settings: P. falciparum in erythrocytes, SYBR Green DNA, 72 h; series mostly up to 12.8 µM
Procedure, shortened: as §1

ICS = experiment: as above; settings: P. falciparum in erythrocytes, SYBR Green DNA, 72 h; series mostly up to 12.8 µM
Procedure, shortened: as §1

P93_24 = experiment: as above; settings: P. falciparum in erythrocytes, SYBR Green DNA, 72 h; series mostly up to 12.8 µM
Procedure, shortened: as §1

[2] = biological target: Guanine nucleotide-binding protein G(i) subunit alpha-1 (Homo sapiens) (UniProt P63096); experiment: qHTS Assay for Inhibitors of RGS12 GoLoco Motif Activity (Green Fluorophore) (AID 879); settings: Galphai1/FITC-RGS12 GoLoco peptide, fluorescence polarization; series mostly up to 57.1 µM;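 also: negative values mean loss of peptide binding seen as reduced polarization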
Procedure, shortened: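 A drop in FITC polarization marked displacement of the FITC-tagged RGS12 GoLoco peptide (10 nM) from Gαi1 (50 nM). Compounds were incubated 10 min at room temperature in Tris pH 7.5 buffer containing 150 mM NaCl, 0.1 mM GDP and 0.05% NP40; unlabeled peptide titration served as control.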

[3] = biological target: Muscarinic acetylcholine receptor M1 (Rattus norvegicus) (UniProt P08482); experiment: qHTS Assay for Antagonists of Acetylcholine Muscarinic M1 Receptor: Measurement of IP-One Response (AID 944); settings: CHO-M1 cells, IP-One HTRF, antagonist mode; series mostly up to 46.1 µM; also: nearly all actives have a fitted effect of over 75% in size
Procedure, shortened: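 IP1 accumulation measured via TR-FRET between d2-IP1 and Eu-cryptate anti-IP1 antibody after carbachol (200 nM, EC80) stimulation for 30 min; rat M1-transfected CHO cells received compound 10 min before agonist.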

[4] = biological target: Pyruvate kinase (Leishmania mexicana) (UniProt Q27686); experiment: qHTS Validation Assay for Inhibitors of Leishmania Mexicana Pyruvate Kinase (AID 945); settings: purified L. mexicana pyruvate kinase, enzyme activity, E451W mutant enzyme; series mostly up to 57.5 µM
Procedure, shortened: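 Eight-point qHTS titrations in triplicate, data normalized to DMSO neutral control. Reaction: 0.2 nM LmPYK E451W mutant, 0.5 mM PEP, 0.1 mM ADP, 7 mM MgCl2, pH 7.2, one hour at room temperature; luminescent ATP detection.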

[5] = biological target: Pyruvate kinase PKM (Homo sapiens) (UniProt P14618); experiment: qHTS Assay for Activators of Human Muscle Pyruvate Kinase (AID 954; active = well fitted curve in the direction sought with a large enough effect, not every such curve was filed as active); settings: purified human muscle pyruvate kinase, luciferase-coupled luminescence, 1 h; series mostly up to 57.5 µM
Procedure, shortened: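 A coupled luminescent readout tracked ATP made from ADP by purified PKM2. Final conditions included 0.1 nM enzyme, PEP and ADP at 0.5 and 0.1 mM, pH 7.2 imidazole buffer with BSA, and a one-hour room-temperature reaction.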

[6] = biological target: alpha-glucosidase (Oryza sativa, rice) (UniProt Q653V4); experiment: Counterscreen for Glucocerebrosidase Inhibitors: qHTS Assay for Rice alpha-Glucosidase at pH 5.0 (AID 997); settings: rice alpha-glucosidase enzyme activity; series mostly up to 76.9 µM
Procedure, shortened: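 Endpoint fluorogenic assay at pH 5.0: compounds (0.7 nM to 77 uM) titrated against 4 nM rice enzyme and 400 uM 4-MU-alpha-glucoside for 20 min at room temperature; NaOH/glycine stop, read ex 365/em 440 nm, Hill-fitted AC50.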

[7] = S16 Schwann cell PMP22 intronic element beta-lactamase assay (AID 624044; calls by dose curve; also: nearly all actives have a fitted effect of over 15% in size); settings: S16 rat Schwann cells, PMP22 element beta-lactamase FRET, 24 h; series mostly up to 17.1 µM
Procedure, shortened: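 Beta-lactamase reporter under a PMP22 intronic regulatory element in stable S16 rat Schwann cells; 24 h compound exposure. 460 nm blue signal normalized between DMSO (0%) and potassium clavulanate, with 535 nm FRET tracking viability; curves classed by r2 and response.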

CP262 = experiment: qHTS profiling for inhibitors of Plasmodium falciparum proliferation (AID 504749); also: nearly all actives have a fitted effect of over 60% in size; also: potency is read from the fitted curve at half-maximal effect; settings: P. falciparum in erythrocytes, SYBR Green DNA, 72 h; series mostly up to 12.8 µM
Procedure, shortened: as §1

[8] = biological target: Cytochrome P450 3A4 (Homo sapiens) (UniProt P08684); experiment: qHTS for inhibitors of CYP3A4 against the NCATS DSHEA and TCM libraries (AID 1919971); settings: recombinant CYP3A4 enzyme activity, luminescence qHTS; series mostly up to 34.1 µM;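 also: inhibition lowers luminescence from luciferin made by CYP3A4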
Procedure, shortened: (§2)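 Each CYP isoform and its pro-luciferin substrate, at isoform-specific final concentrations, were preincubated 15 min at RT with substances. NADPH regeneration solution (1x) started a 30-45 min reaction, and P450-Glo luminescence was read.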

[9] = biological target: Cytochrome P450 2C19 (Homo sapiens) (UniProt P33261); experiment: qHTS for inhibitors of CYP2C19 against the NCATS DSHEA and TCM libraries (AID 1919974); settings: CYP2C19 enzyme inhibition, luminescence qHTS; series mostly up to 34.1 µM;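 also: luminescence from luciferin released by CYP2C19 oxidation of a pro-luciferin substrate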; also: potency is read from the fitted curve at half-maximal effect
Procedure, shortened: as §2

[10] = Viability counterscreen for antagonist of constitutive androstane receptor (CAR) against the NCATS DSHEA and TCM libraries (AID 1794837); settings: CAR reporter cell line viability counterscreen, qHTS; series mostly up to 40 µM;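 also: compound exposure lasted 24 h before viability reading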
Procedure, shortened: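 HepG2-CYP2B6-hCAR cells (2,500/well) were allowed to attach for 5 h, then exposed to compounds with 48 uM CITCO for 24 h at 37C. Viability was read by CellTiter-Fluor fluorescence after 1 h.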

[11] = Viability counterscreen for agonist of constitutive androstane receptor (CAR) against the NCATS DSHEA and TCM libraries (AID 1794838); settings: HepG2 cell viability counterscreen, CAR agonist assay, co-treated with 0.75 µM CAR antagonist; series mostly up to 40 µM
Procedure, shortened: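 HepG2-CYP2B6-hCAR cells (2,500/well) attached 5 h, then got compounds plus 0.75 uM PK11195 final. After 24 h at 37C, viability read by CellTiter-Fluor fluorescence (Ex/Em 405/540 nm).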

[12] = biological target: Nuclear receptor subfamily 1 group I member 3 (Homo sapiens) (UniProt Q14994); experiment: Primary qHTS for agonist of constitutive androstane receptor (CAR) against the NCATS DSHEA and TCM libraries (AID 1794839); settings: CAR agonist reporter cells, qHTS luminescence, CAR antagonist co-added at 0.75 µM; series mostly up to 40 µM;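 also: HepG2 cells expressing human CAR with a CYP2B6 reporter plus PK11195 antagonist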
Procedure, shortened: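 HepG2-CYP2B6-hCAR cells (2,500/well) were attached for 5 h, then treated for 24 h at 37 °C with compounds plus 0.75 µM PK11195. Luciferase luminescence (ONE-Glo) was read, with CellTiter-Fluor viability (Ex/Em 405/540 nm).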

[13] = biological target: Cytochrome P450 2C9 (Homo sapiens) (UniProt P11712); experiment: qHTS for inhibitors of CYP2C9 against the NCATS DSHEA and TCM libraries (AID 1919973); settings: recombinant CYP2C9 enzyme activity, luminescence; series mostly up to 58.3 µM; also: potency is read from the fitted curve at half-maximal effect
Procedure, shortened: as §2

Measured: Potency

Cytochrome P450 3A4 (Homo sapiens), sequence (P08684 whole entry, looked up, canonical isoform): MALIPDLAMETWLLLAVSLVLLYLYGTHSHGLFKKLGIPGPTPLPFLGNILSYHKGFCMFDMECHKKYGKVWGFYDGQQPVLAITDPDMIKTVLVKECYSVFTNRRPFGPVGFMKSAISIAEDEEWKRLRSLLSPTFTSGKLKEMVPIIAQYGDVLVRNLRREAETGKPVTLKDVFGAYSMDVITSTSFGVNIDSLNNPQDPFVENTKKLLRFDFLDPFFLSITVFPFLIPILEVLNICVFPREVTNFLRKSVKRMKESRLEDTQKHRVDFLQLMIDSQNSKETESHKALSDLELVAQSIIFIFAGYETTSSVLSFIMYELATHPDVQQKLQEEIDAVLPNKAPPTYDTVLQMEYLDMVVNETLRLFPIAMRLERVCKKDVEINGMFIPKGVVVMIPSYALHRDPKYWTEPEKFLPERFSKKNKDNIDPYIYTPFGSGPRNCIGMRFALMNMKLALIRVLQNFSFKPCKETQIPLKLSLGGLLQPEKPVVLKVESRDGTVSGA
Cytochrome P450 2C9 (Homo sapiens), sequence (P11712 whole entry, looked up): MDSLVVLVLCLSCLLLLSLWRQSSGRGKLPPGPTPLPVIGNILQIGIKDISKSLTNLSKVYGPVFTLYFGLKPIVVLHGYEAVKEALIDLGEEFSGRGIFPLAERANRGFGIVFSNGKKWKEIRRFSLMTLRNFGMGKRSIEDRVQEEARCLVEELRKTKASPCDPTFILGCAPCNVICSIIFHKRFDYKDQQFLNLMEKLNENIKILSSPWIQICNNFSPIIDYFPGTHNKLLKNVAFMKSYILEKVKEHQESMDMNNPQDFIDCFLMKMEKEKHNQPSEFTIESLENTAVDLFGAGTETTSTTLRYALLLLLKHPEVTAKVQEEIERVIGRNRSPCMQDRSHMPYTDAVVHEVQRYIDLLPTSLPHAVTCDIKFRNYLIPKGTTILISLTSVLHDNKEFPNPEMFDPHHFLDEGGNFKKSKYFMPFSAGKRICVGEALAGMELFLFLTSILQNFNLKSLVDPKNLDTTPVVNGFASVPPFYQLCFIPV
Cytochrome P450 2C19 (Homo sapiens), sequence (P33261 whole entry, looked up): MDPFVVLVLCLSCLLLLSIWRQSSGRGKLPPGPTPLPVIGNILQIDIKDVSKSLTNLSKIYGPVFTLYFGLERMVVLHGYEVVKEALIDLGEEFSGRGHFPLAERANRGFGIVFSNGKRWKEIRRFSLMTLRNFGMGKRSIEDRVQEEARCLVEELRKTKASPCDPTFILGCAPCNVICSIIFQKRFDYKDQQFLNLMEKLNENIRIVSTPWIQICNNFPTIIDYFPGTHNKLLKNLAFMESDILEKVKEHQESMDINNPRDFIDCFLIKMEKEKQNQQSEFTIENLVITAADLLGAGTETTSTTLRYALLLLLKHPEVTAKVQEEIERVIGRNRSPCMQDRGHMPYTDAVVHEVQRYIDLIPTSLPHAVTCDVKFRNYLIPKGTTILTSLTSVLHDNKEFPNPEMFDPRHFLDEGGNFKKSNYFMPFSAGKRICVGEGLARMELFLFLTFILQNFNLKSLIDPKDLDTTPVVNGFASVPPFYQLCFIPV
Nuclear receptor subfamily 1 group I member 3 (Homo sapiens), sequence (Q14994 whole entry, looked up): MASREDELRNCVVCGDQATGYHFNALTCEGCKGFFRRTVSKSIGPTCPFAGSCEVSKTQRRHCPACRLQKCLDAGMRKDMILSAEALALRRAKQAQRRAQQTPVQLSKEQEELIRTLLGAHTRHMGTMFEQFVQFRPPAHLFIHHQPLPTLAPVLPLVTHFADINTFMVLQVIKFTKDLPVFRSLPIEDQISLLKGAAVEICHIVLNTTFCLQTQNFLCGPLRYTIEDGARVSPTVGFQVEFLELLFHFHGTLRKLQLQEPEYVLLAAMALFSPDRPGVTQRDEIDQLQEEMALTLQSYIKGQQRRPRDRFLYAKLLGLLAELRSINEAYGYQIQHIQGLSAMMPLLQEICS
Pyruvate kinase (Leishmania mexicana), sequence (Q27686 2-499 E452W): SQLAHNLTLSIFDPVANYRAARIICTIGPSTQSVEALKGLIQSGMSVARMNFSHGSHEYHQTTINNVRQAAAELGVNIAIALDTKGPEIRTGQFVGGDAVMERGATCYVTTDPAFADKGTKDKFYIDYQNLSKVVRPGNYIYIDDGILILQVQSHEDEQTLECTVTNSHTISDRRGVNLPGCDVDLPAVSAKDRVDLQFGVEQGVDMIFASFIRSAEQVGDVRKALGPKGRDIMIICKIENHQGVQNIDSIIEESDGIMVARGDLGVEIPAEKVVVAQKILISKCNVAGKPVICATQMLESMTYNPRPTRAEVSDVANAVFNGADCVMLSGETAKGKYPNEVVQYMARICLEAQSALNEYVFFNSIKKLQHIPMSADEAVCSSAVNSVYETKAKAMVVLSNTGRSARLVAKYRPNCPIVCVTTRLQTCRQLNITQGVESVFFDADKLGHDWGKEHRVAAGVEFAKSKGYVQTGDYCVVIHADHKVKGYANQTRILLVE
Muscarinic acetylcholine receptor M1 (Rattus norvegicus), sequence (P08482 whole entry, looked up): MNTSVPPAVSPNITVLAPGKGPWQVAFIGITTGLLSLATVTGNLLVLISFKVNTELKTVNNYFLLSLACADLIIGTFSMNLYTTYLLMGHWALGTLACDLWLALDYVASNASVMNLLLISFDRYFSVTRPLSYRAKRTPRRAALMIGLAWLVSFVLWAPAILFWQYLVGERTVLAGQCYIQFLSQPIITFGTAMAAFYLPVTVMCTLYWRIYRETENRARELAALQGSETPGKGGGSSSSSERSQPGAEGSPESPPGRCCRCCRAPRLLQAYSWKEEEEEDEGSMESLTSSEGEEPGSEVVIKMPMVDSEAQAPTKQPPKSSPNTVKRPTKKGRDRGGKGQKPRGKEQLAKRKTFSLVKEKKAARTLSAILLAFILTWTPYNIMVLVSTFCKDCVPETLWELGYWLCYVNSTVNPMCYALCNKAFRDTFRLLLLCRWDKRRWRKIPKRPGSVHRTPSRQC
Guanine nucleotide-binding protein G(i) subunit alpha-1 (Homo sapiens), sequence (P63096 whole entry, looked up): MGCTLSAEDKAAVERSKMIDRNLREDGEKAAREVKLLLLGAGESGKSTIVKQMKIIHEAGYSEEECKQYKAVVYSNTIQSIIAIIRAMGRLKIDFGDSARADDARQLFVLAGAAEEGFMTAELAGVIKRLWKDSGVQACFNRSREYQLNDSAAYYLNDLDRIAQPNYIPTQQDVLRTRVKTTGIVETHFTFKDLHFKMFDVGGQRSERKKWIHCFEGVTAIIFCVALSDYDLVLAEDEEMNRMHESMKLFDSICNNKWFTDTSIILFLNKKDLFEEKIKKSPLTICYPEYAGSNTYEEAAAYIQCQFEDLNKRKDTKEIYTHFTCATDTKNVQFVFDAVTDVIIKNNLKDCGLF
Pyruvate kinase PKM (Homo sapiens), sequence (P14618 whole entry, looked up): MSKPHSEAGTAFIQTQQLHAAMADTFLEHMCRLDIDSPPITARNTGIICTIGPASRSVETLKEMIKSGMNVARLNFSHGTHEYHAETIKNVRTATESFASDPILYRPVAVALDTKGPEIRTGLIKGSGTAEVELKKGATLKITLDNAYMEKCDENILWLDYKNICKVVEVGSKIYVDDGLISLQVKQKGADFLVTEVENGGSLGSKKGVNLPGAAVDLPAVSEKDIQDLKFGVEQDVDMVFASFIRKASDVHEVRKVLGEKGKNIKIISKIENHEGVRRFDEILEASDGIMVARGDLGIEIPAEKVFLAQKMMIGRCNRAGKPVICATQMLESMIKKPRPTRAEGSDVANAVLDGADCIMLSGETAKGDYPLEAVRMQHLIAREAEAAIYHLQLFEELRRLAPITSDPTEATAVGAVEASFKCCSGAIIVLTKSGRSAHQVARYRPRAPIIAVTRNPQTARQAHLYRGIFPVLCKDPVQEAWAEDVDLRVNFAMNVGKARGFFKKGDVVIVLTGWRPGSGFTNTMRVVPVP

Cc1cc(/C=C\c2ccc3cc(N(C)C)ccc3[n+]2C)c(C)n1-c1ccccc1
active: [1] 29 µM | 7G8 0.398 µM | CP215 3.22 µM | DIV14 2.87 µM | GB4 3.22 µM | ICS 0.562 µM | P93_24 0.708 µM

NC(=NCc1ccc(Cl)c(Cl)c1)NC(=O)c1nc(Cl)c(N)nc1N
inactive: [2] | [3] | [4] | [5] | [6]

CN(C)CC/C=C1\c2ccccc2CSc2ccccc21
inactive: [7] | CP262

NC(Cc1c[nH]c2ccccc12)C(=O)O (centres undefined)
active: [9] 3.16 µM
inactive: [8]

COc1ccc2ccc(=O)oc2c1
inactive: [10] | [11] | [12] | [8] | [13] | [9]

O=c1ccc2ccc(O)cc2o1
inactive: [10] | [12]
active: [13] 7.08 µM

CC(C)N1CCN(c2ccc(OC[C@@H]3CO[C@@](Cn4cncn4)(c4ccc(Cl)cc4Cl)O3)cc2)CC1
inactive: [7] | CP262 | DIV14 | ICS
